RXFP1 antag = blocks the human relaxin receptor RXFP1. Q9HBX9. HEK293-RXFP1, relaxin-stimulated cAMP HTRF, 30 min; stronger effect = lower value. activity change, negative = inhibition, % at 57.5 µM. 0.59% of 350,000 active. AID 1259400;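 active = activity change of -60% or lower, but not beyond a set lower limit; inconclusive = change between -60% and -40%, or beyond the set limit; inactive = change above -40%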; also: % is scaled to controls: 0 for no effect and ±100 for the full control effect
pAkt inh = Akt phosphorylation inhibition; Neuro2A IGF-stimulated pAkt S473 HTRF, 20 min; stronger effect = lower value; activity change, % for hits at 50 µM; 0.32% of 360,000 active; AID 651550; in the data active = activity change below about -80%; inconclusive = mostly about -51% to -80%; also: % is scaled to controls: 0 for no effect and ±100 for the full control effect
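Neuro2A cells in DMEM with 0.5% FBS, overnight at 37 deg C, given compound at single 50 µM final, then IGF (6 nM final) for 20 min at 37 deg C. Lysed; phospho-Akt Ser473 by HTRF after 24 h, 665/615 ratio.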
gsp ag = agonists of gsp mutant (McCune-Albright syndrome); gsp mutant cells, cAMP HTRF, 30 min; AID 624287; Potency, µM (titrated, usually from 76.9 µM), without a hit: at the top dose activation (cAMP increase), actives largely listed as activators; 0.13% of 340,000 active; active = well fitted activation curve with a large enough effect; inconclusive = small, poorly fitted or top-dose-only effect, or another doubt; inactive = no such curve, though single readings can be large or run the other way; cell line not stated here;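 also: phosphodiesterase inhibitor Ro 20-1724 added with compounds to block cAMP breakdown; potency is read from the fitted curve at half-maximal effect; nearly all actives have a fitted effect of over 60% in size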
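Cells stably selected in G418 were plated at 2000/well, grown 16-24 hr, then given compounds in DMSO with the PDE inhibitor […] (300 uM solution added) for 30 min at 37C; cAMP was read by HTRF.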
RXFP1 agonist = agonists of human relaxin receptor RXFP1 | Q9HBX9 | HEK293T-RXFP1 cAMP TR-FRET, 30 min; response scale: percent of porcine relaxin response, buffer zero | Potency, µM (doses to about 57.5 µM), inactives show top-dose activation, usual class: activators | 0.3% of 370,000 active; active = well fitted activation curve with a large enough effect; inconclusive = small, poorly fitted or top-dose-only effect; also: potency is read from the fitted curve at half-maximal effect; % is scaled to controls: 0 for no effect and ±100 for the full control effect; nearly all actives have a fitted effect of over 60% in size
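HEK293T cells stably expressing RXFP1 were pretreated with the PDE4 inhibitor Ro 20174, exposed to compounds for 30 min at 37C, lysed, and cAMP was read by TR-FRET. Data normalized to buffer (basal) and 29 nM porcine relaxin (100%).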
gsp antagonist = antagonizes gsp, the McCune-Albright syndrome mutation; 0.4% of 340,000 active; Potency, µM (highest dose often 76.9 µM), for inactives: top-dose activity change, negative = inhibition, usual class: inhibitors; gsp-mutant cells, cAMP HTRF, 30 min; AID 624288; calls by dose curve; cell line not stated here;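 also: intracellular cAMP measured with PDE inhibitor Ro 20-1724 present during compound exposure; potency is read from the fitted curve at half-maximal effect; % is scaled to controls: 0 for no effect and ±100 for the full control effect; nearly all actives have a fitted effect of over 65% in size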
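HTRF cAMP read-out (cAMP-d2 plus anti-cAMP antibody-K in lysis buffer, 30 min RT). Before lysis, cells are exposed to compounds with […] for 30 min at 37C in DPBS containing Ca/Mg, BSA and Tween 20.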
ClpP mod = qHTS Assay for Activators of ClpP. ATP-dependent Clp protease proteolytic subunit (Bacillus subtilis (strain 168)), P80244. purified B. subtilis ClpP, FRET peptide cleavage, 20 min. Potency, µM (top dose mostly 57.5 µM), without a hit: at the top dose activity change, negative = active. 1.9% of 340,000 active; active = well fitted falling curve with a large enough effect; inconclusive = small, poorly fitted or top-dose-only effect; inactive = no such curve, though single readings can be large or run the other way; also: potency is read from the fitted curve at half-maximal effect; the source files actives as falling curves though it sought activators and does not explain the sign; nearly all actives have a fitted effect of over 65% in size
Target sequence (P80244 whole entry, looked up): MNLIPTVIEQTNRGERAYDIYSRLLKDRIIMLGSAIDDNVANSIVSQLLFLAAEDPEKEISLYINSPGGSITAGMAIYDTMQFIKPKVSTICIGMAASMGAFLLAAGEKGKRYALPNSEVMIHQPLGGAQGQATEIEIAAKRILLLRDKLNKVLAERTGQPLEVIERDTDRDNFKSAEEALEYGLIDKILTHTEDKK
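ClpP 10 microg/mL final, pH 8 Tris/KCl buffer with BSA, glycerol, Tween-20; compound pinned in; FRET-FV substrate; RT 20 min; Ex320/Em430; ΔFRET vs ADEP 5.8 microM, DMSO, no enzyme.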
* marks the source's active call; other numbers are inactive results; i = inactive; ? = inconclusive; · = not tested or not shown; [ ] = dose if it differs, or a comment. Most compounds without a hit are left out; they make up all but 2.7% or so of the library.

SMILES | RXFP1 antag | pAkt inh | gsp ag | RXFP1 agonist | gsp antagonist | ClpP mod
CC(=O)NC(c1ccc(F)c(F)c1)c1nc(-c2ccccc2C)cs1 (stereo not given) | · | i | · | · | · | 0%
O=C(NCCN1CCCCC1)c1ccc(Cn2c(SCc3ccccc3)nc3cccnc32)cc1 | -29 | · | · | 2% | · | ?
Cc1ccc(C)c(N2CCN(CCCNC(=O)Cn3c(-c4cccs4)cc4ccccc43)CC2)c1 | -39 | · | · | 3% | · | 28µM*
CCCCS(=O)(=O)Nc1ccc2ncn(C)c(=O)c2c1 | -2 | i | 4% | 4% | 2% | 32µM*
Cc1cc(N2CCN(C(=O)c3ccco3)CC2)n2nc(-c3cccc(Cl)c3)cc2n1 | -6 | · | -1% | 3% | ? | 35µM*
Cc1cnc(NC(=O)c2ccc3c(c2)C(=O)N(Cc2ccco2)C3=O)s1 | -14 | -120%* | -4% | 0% | -8% | -22%
O=C(NCCN1CCC(n2c(=O)[nH]c3ccccc32)CC1)c1ccccc1C(F)(F)F | · | i | · | · | · | -2%
COc1ccc(-c2cc(C(F)(F)F)nc(S(C)(=O)=O)n2)cc1 | -20 | -98%* | ? | 6% | 17% | -4%
C[N+]1(CC(=O)c2ccc(I)cc2)CCOCC1 | · | · | · | · | · | 0%
CN1C(=O)CSc2ccc(NC(=O)N3CCN(c4ccccn4)CC3)cc21 | -8 | i | -1% | 0% | 9% | -12%
COc1ccc(OC)c(/C=C/C(=O)OCC(=O)Nc2cccc(Oc3ccccc3)c2)c1 | -1 | i | ? | 8% | 7% | 35µM*
CCCN1CCN(C(=O)Cn2c(-c3cccs3)cc3cc(F)ccc32)CC1 | · | · | · | 1% | · | 4%
Cn1c(=O)n(C)c2cc(N3CCOCC3)c(NC(=O)c3ccc(Cl)cc3)cc21 | -17 | · | · | 1% | · | -11%
CCCCCCCCCCCCOCCO | -8 | · | · | · | · | ·
CS(=O)(=O)N1CCN(c2ccccc2NC(=O)c2cc(Br)ccc2Cl)CC1 | 5 | i | -9% | -1% | -28% | ·
CCCOc1ccc(-c2nn(-c3ccccc3)cc2C2NC(=O)NC(C)=C2C(=O)OC(C)C)cc1 (stereo not given) | · | · | · | 0% | · | -18%
OCC1(Cc2cccc(Cl)c2)CCCN(Cc2ccc(F)c(F)c2)C1 (stereo not given) | -28 | i | 6%[15.4 µM] | -1% | 1% | 1%
COc1cccc(CNC(=O)Cn2c(=O)n(CCC(=O)N3CCCCC3)c(=O)c3sccc32)c1 | 4 | i | -2% | 0% | 11% | -1%
CN(CCOc1ccccc1)C(=O)C1CCN(C(=O)c2ccc(F)cc2)CC1 | -7 | i | -8% | -1% | -7% | 22µM*
O=C(Cc1ccccc1)Nc1nnc(-c2cccc([N+](=O)[O-])c2)s1 | · | i | 8% | 0% | -6% | 32µM*
CCc1cc2c3c(c(=O)oc2cc1OC(C)C(=O)O)CCCC3 (stereo not given) | 6 | i | 8% | 4% | -11% | 4%
O=C(COC(=O)/C=C/c1cccc(C(F)(F)F)c1)NCCN1C(=O)CSC1=O | 2 | i | -20% | 3% | 3% | -2%
O=C1NN(c2ccc(F)c(Cl)c2)C(=O)/C1=C\c1cccc(OC(=O)c2cccs2)c1 | -86* | i | -11% | 0% | -3% | 0%
Cc1c(CCC(=O)O)c(=O)oc2cc3occ(-c4ccc(Cl)cc4)c3cc12 | 15 | i | 26% | 0% | -32% | ·
COc1ccc2c(c1)c1c(c(=O)n(Cc3ccccc3)c(=O)n1CC(=O)Nc1ccccc1OC)n2C | · | · | · | 17% | · | 20µM*
SMILES | RXFP1 antag | pAkt inh | gsp ag | RXFP1 agonist | gsp antagonist | ClpP mod
COc1ccc(N2CCN(Cc3cc(=O)oc4cc(-c5ccccc5)c(O)cc34)CC2)cc1 | -13 | i | ? | 1% | -3% | 32µM*
COc1cc(/C=C2/SC(=O)NC2=O)ccc1Oc1ccc([N+](=O)[O-])cc1[N+](=O)[O-] | 15 | i | ? | 0% | 25µM* | 0%
O=C(Nc1ccc(F)cc1F)c1cc2nc(-c3ccco3)cc(C(F)(F)Cl)n2n1 | -7 | · | · | 1% | · | -5%
CCCCCC1CCC(c2n[nH]c(=S)n2C)CC1 (stereo not given) | -64* | i | -6%[15.4 µM] | -3% | -14% | ·
FC(F)(F)c1cc(-c2ccccc2)nc(-n2cc(Cl)cn2)n1 | -2 | i | 2% | 1% | -14% | -1%
CC(C)CCN1C(=O)c2ccc(C(=O)Nc3cc(C(=O)O)cc(C(=O)O)c3)cc2C1=O | -10 | i | 13%[15.4 µM] | 7% | 5% | -15%
COC(=O)c1cc(=O)nc2sccn12 | 3 | i | -18% | 2% | 6% | 28µM*
O=C(C[C@@H]1C[C@H]2c3cc(NC(=O)C4CCC4)ccc3O[C@H]2[C@@H](CO)O1)NCc1ccc(-c2ccccc2)cc1 | -3 | i | 32µM* | · | · | 0%
COc1ccc(CC(=O)NNC(=O)c2cc(Cl)ccc2OC)cc1 | -8 | i | 0% | 0% | -15% | 28µM*
CCCCN(C)CCNC(=O)c1ccc2c(=O)n(CCc3ccccc3)c(=O)[nH]c2c1 | · | · | · | -2% | · | -14%
O=C(NC1CCCCNC1=O)c1ccc(Cl)cc1 (stereo not given) | -1 | i | -5% | 0% | 4% | 28µM*
O=C(Nc1ccc(/C=C/c2nc3ccccc3o2)cc1)c1ccc(F)cc1 | -1 | i | 2% | 2% | 7% | 3.2µM*
Cc1ccc(-c2ccccc2NC(=O)C2C3C=CC(C3)C2C(=O)O)o1 (stereo not given) | 5 | i | 2% | 2% | -4% | 25µM*
CN(Cc1ccc(Cl)cc1Cl)C(=O)CNC(=O)c1ccc2c(c1)OCO2 | 1 | i | 0% | -1% | 7% | -15%
COc1cc(C(=O)NCC(=O)N/N=C(/C)c2ccc3c(c2)CCCC3)cc(OC)c1OC | -16 | i | -14%[15.4 µM] | 1% | -15% | ·
CCOC(=O)C(C)Sc1nc2c(c(=O)[nH]c(=O)n2C)n1CCc1ccccc1 (stereo not given) | -2 | -103%* | -33% | 0% | 2%[15.4 µM] | -5%
O=C(CCNC(=O)c1ccccc1)N=Nc1c(O)[nH]c2ccccc12 | · | · | · | -1% | · | ·
CCOC(=O)c1cccc(NC(=O)CSc2ncc3c(n2)-c2ccc(Cl)cc2N(Cc2ccccc2)S3(=O)=O)c1 | · | · | · | 32µM* | · | -3%
CC1CN(C/C(=N\O)C23CC4CC(CC(C4)C2)C3)CC(C)O1 (stereo not given) | -5 | i | 4%[15.4 µM] | 0% | 1% | 0%
c1ccc(Oc2ccc(-c3ccnc4nc(N5CCOCC5)nn34)cc2)cc1 | -12 | i | 34% | 9% | -17% | ·
COc1ccc(CCNc2ncnc3[nH]ncc23)cc1OC | -17 | i | 0%[15.4 µM] | 1% | 1% | ?
